In PubChem BioAssay (NCATS):
Records with an inconclusive call do not appear. Activity calls are given as the source filed them. Calls follow the shape of the dose curve; as a rule, active = well fitted curve in the direction sought with a large enough effect; inconclusive = small, poorly fitted or top-dose-only effect, or another doubt; inactive = no such curve, though single readings can be large; an effect the other way counts as inactive or inconclusive.

Columns and labels:
[1] = target: Cellular tumor antigen p53 (Homo sapiens) (UniProt P04637); assay: Primary qHTS for small molecule compounds that upregulate eGFP-tagged delta133p53alpha (in N-terminal) cells. (AID 2060322); conditions: NCI-H358 eGFP-delta133p53alpha fluorescence, 24 h; activation: active compounds read high;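 also: cells pre-induced with doxycycline then dosed without doxycycline; series mostly up to about 56 µM; 0% = DMSO vehicle and 100% = reference activator; nearly all actives have a fitted effect of over 75% in size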
Summary of the method: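 NCI-H358 cells pre-induced 24 h with 10 ng/ml doxycycline for eGFP-delta133p53alpha, plated dox-free and exposed 24 h at 37C to titrated compounds. Fixed, Hoechst-stained; gated GFP peak intensity by laser scanning cytometry, normalized to DMSO (0%) and 57.5 uM 5-azacytidine (100%).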

[2] = target: Aldehyde dehydrogenase, mitochondrial (Homo sapiens) (UniProt P05091); assay: qHTS for Inhibitors of the Aldehyde Dehydrogenase Family (ALDH2) Primary screen (AID 2061308);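 also: plate controls were vehicle for no effect and reference inhibitor for full effect; nearly all actives have a fitted effect of over 55% in size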
[3] = target: Retinaldehyde dehydrogenase 3 (Homo sapiens) (UniProt P47895); assay: qHTS for Inhibitors of the Aldehyde Dehydrogenase Family (ALDH1A3) Primary screen (AID 2061315);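 also: plate controls were DMSO vehicle for no effect and reference inhibitor for full effect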

Sequence of Cellular tumor antigen p53 (Homo sapiens) (P04637 whole entry, looked up): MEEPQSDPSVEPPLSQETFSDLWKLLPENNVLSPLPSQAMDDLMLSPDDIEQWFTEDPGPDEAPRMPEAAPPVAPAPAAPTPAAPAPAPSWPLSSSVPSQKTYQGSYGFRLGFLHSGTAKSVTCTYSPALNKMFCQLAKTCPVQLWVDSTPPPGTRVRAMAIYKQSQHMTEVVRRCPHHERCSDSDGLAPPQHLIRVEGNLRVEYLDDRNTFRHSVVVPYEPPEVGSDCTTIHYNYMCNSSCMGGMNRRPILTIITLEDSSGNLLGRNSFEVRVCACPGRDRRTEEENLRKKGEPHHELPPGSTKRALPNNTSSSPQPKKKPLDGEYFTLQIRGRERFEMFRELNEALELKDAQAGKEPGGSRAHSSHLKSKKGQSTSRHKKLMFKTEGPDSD

O=C(c1ccc(OC(F)F)c(C#Cc2ccccn2)c1)N1Cc2cccnc2C1
inactive: activation [1] 4.77% | Potency [2] | Potency [3]

CC(C)(C)OC(=O)N1CCC(OCc2nc(-c3ccncc3)no2)CC1
inactive: activation [1] -3.34% | Potency [2] | Potency [3]

CC12CCC(OC3OC(CO)C(O)C(O)C3OC3OC(CO)C(O)C(O)C3O)CC1CCC1C2CCC2(C)/C(=C3/COC(=O)C3)CCC12O (stereo not given)
inactive: activation [1] -0.763% | Potency [2] | Potency [3]

CCC(C)C(=O)O[C@H]1CCC=C2C=C[C@H](C)[C@H](CC[C@@H](O)C[C@@H](O)CC(=O)O)[C@H]21 (stereo not given in full)
inactive: activation [1] -32.8% | Potency [2] | Potency [3]

CC(C)c1cc(C(=O)N2CC[C@@H](NC(=O)C3CC3)C2)n[nH]1
inactive: activation [1] -7.67% | Potency [2] | Potency [3]

CC12CC(O)C(O)C=C1c1cc(O)cc(O)c1C(=O)O2 (stereo not given)
inactive: activation [1] -7.63% | Potency [2] | Potency [3]

C/C=C(\C)C(=O)O[C@H]1C[C@](C)(O)[C@H]2CC=C(C)[C@H]2[C@@H]2OC(=O)[C@H](C)[C@H]21
inactive: activation [1] -15.2% | Potency [2] | Potency [3]

O=C(O)Cc1cc(I)c(Oc2ccc(O)c(I)c2)c(I)c1
inactive: activation [1] 2.39% | Potency [2] | Potency [3]

O=C(/C=C/c1ccc(O)cc1)O[C@H]1[C@H](OC2CCCCC2O)O[C@H](CO)[C@@H](O)[C@@H]1O (stereo not given in full)
inactive: activation [1] -11.5% | Potency [2] | Potency [3]

O=C(OC1C=C(CO)C2C(OC3OC(CO)C(O)C(O)C3O)OC=CC12)c1ccc(O)cc1 (stereo not given)
inactive: activation [1] -16% | Potency [2] | Potency [3]
